Bioassay records: PubChem, National Center for Advancing Translational Sciences (NCATS)
DRD3 antagonist = blocks the human D3 dopamine receptor; P35462; D3R cells, DiscoveRx beta-arrestin luminescence, antagonist mode; stronger effect = lower value; max response, negative = inhibition, %; 360,000 compounds, 2.5% hits; AID 652054; in the data active means max response below about -50%; inconclusive means no clear call, values can overlap the other calls; further: on the % scale 0 is the no-effect control and ±100 the full control effect
Target sequence (P35462 whole entry, looked up): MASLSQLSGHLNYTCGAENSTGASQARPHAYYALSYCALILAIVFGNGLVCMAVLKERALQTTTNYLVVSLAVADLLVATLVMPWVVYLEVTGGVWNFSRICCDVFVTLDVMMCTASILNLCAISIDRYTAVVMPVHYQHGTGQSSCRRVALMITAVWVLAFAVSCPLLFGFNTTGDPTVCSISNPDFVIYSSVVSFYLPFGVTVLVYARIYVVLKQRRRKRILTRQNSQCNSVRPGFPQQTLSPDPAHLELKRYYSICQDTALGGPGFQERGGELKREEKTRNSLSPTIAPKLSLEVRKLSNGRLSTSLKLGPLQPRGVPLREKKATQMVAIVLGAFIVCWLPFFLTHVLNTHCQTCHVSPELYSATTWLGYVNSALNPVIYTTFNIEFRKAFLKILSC
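Cells expressing the human receptor were seeded at 1500 cells/well, incubated overnight at 37 degrees C in 5% CO2, then exposed to library compounds with dopamine controls for 90 minutes at 37 degrees C before luminescent detection.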
D1 potentiator = enhances dopamine response at the human D1 receptor; P21728; HEK293 TREx D1 cells, calcium flux, dopamine EC20 potentiation; potentiation, % at 10 µM; 360,000 compounds, 0.036% hits; AID 504651; in the data active means potentiation above about 30%; further: 0% is about no effect
D1 ag = human D1 receptor agonism; P21728; HEK293 T-REx D1 cells, calcium flux, agonist mode; activation, % at 2 µM; 360,000 compounds, 1% hits; AID 504660; in the data active means activation above about 30%; further: 0% is about no effect
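Tetracycline-induced HEK293 TREx D1 cells, force-coupled to calcium signalling, were dye-loaded with a no-wash calcium kit. Compound was pin-added after a 10 s baseline. Fluorescence was read kinetically at 1 cycle/s for 180 s, with calcium rises flagged as agonism.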
D1 antag = human D1 dopamine receptor antagonism | P21728 | HEK293 TREx D1 cells, calcium flux, dopamine EC80; stronger effect = lower value | activity change, negative = inhibition, % at 10 µM | 360,000 compounds, 3.2% hits | AID 504652; in the data active means activity change below about -30%; further: on the % scale 0 is the no-effect control and ±100 the full control effect
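Calcium flux readout: force-coupled, inducible Hek293 Trex D1 line, cells induced overnight at 30 C with tetracycline, dye-loaded 30–90 min at RT. Antagonism scored against EC80 dopamine challenge given 180 s after compound.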
DRD3 agonist = activates the human D3 dopamine receptor; D3R DiscoveRx beta-arrestin cells, luminescence, 90 min; max activation, %; 410,000 compounds, 0.58% hits; in the data active means max activation above about 30%; further: 0% is about no effect
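Agonist-mode cell screen: cells plated at 1500/well and incubated overnight at 37 °C, then exposed to library compounds for 90 min at 37 °C. Detection reagent was added for 30–60 min at room temperature, and luminescence was read.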
An asterisk follows results filed as active; ? = inconclusive; / = not tested or not shown; ! = a repeat was not active. Hits are enriched below; roughly 6% of the tested compounds scored in any of these assays.

SMILES	DRD3 antagonist	D1 potentiator	D1 ag	D1 antag	DRD3 agonist
COc1ccccc1OC(C)C(=O)N1CCC(Cc2ccccc2)CC1 (stereo not drawn)	-21.4	-6.8	3.3	-10.0	-4.3
COc1ccc(O)c(/C=N/n2c(-c3ccco3)csc2=Nc2cccnc2)c1	5.4	-4.8	3.8	-41.6*	1.8
O=C(Nc1ncccc1O)c1ccc2c(c1)OCCO2	6.3	-5.9	0.8	5.8	2.7
CC(C)C[C@@H]1NC(=O)[C@H](C(C)C)NC(=O)c2cc([N+](=O)[O-])cc(I)c2OCC[C@@H](C(N)=O)NC1=O	-52.8*	2.5	-2.6	-3.8	-20.1
CCOC(=O)Cc1csc(NC(=O)CSc2ncnc3c2cnn3-c2ccccc2Cl)n1	-13.2	-5.5	11.1	-77.6*	1.8
COc1cc([N+](=O)[O-])cc(/C=N/NC(=O)c2cc(-c3ccccc3)nc3ccccc23)c1O	0.4	-8.0	2.0	-14.6	7.0
CN=c1scc(C)n1/N=C/c1ccc2c(c1)OCO2	-18.5	5.8	1.5	-10.6	-6.2
Cc1onc(-c2ccccc2)c1CNS(=O)(=O)c1cccc(Br)c1	11.9	-3.0	1.1	-0.3	4.5
CCCOc1ccc(C(=O)NNC(=S)NC(=O)c2ccccc2)cc1	-6.9	21.8	196.5*	-10.8	0.3
COC(=O)c1ccc(NC(=O)Nc2ccc(F)cc2)cc1	11.8	-9.9	23.7	-36.3*	5.7
Cc1ccc(Cl)cc1N1CCN(S(=O)(=O)c2cn(C)cn2)CC1	16.0	-3.8	13.2	-34.6*	4.6
CCCc1cc(C(=O)NCc2ccco2)no1	2.8	-9.2	0.1	-34.9*	2.7
Cc1ccc(S(=O)(=O)N2CCOCC2)cc1NC(=O)COC(=O)c1cc(=O)[nH]c2ccccc12	-1.8	-4.0	25.2	-41.3*	-2.1
CCCCCCCCCCCC(=O)[O][Sn]([CH2]CCC)([CH2]CCC)[O]C(=O)CCCCCCCCCCC	/	/	/	/	1.1
Cc1nc(N2CCCC2)c2c(C(=O)Nc3cccc(Cl)c3C)c(C)oc2n1	/	1.2	-0.4	5.0	-4.8
COc1ccc(F)cc1C(=O)C1CCCN(Cc2cccn2-c2cccnc2)C1 (stereo not drawn)	-95.5*	-3.4	0.4	-8.3	-20.7
CCN(CC)C(=O)CSc1nc(C)cc(C)c1C#N	-25.2	2.8	1.1	10.8	-6.5
COc1ccc(OC)c(CNC(=O)c2cc(=O)[nH]c3ccc(S(=O)(=O)N4CCCCC4C)cc23)c1 (stereo not drawn)	/	0.1	-3.0	11.1	11.2
Cc1cccc(NC(=S)N/C(=N/S(=O)(=O)c2ccccc2)c2ccccc2)c1	-60.7*!	-11.6	1.7	4.7	-3.4
CCC(O)c1cc2c(cc1NC(=O)c1cccc(Br)c1)OCCO2 (stereo not drawn)	/	-3.0	3.2	4.9	1.0
CC(NS(=O)(=O)c1ccc2ccccc2c1)c1ccccn1 (stereo not drawn)	-2.4	/	/	/	-4.1
Cc1ccc(Cl)cc1N1CCN(S(=O)(=O)c2ccc3[nH]c(=O)ccc3c2)CC1	23.6	-15.2	0.8	-89.2*	1.5
Cc1nn(-c2cccc(Cl)c2)c2c1C(c1ccncc1)C(C#N)=C(N)O2 (stereo not drawn)	?	-1.4	2.7	1.2	-5.6
COc1cccc2c1OCC(CN1CCN(CCC(C)C)C(CCO)C1)=C2 (stereo not drawn)	-3.7	5.9	2.7	-30.5*	-11.1
CNC(=O)COc1coc(CN2CCN(c3ccc(OC)cc3)CC2)cc1=O	1.8	-1.6	6.5	9.8	-5.7
SMILES	DRD3 antagonist	D1 potentiator	D1 ag	D1 antag	DRD3 agonist
CC(=O)CCc1ccc(OCCCCN2CCC(Cc3ccccc3)CC2)cc1	?	-10.2	9.0	/	-10.8
COc1ccc([N+](=O)[O-])cc1/C=N/NC(=O)CNC(=O)c1cccc(F)c1	-116.9*	1.9	-1.3	-11.3	-30.2
C/C=C/c1ccc(OCCCNC(C)CC)c(OC)c1 (stereo not drawn)	?	4.9	1.1	-1.5	-4.8
O=C(NCCCl)c1ccc(OCc2ccccc2)cc1Cl	8.0	-5.3	57.5*	-9.7	2.8
CCOC(=O)c1cc(C#N)c(NCc2ccccc2)nc1C	-17.7	-5.7	5.4	-42.6*	-5.2
COc1cc(OC)cc(C(=O)OCC(=O)Nc2nnc(-c3ccccc3)o2)c1	10.4	/	/	/	-0.5
CCOc1cc2sc(N3CCC(C(=O)Nc4ccc(C)cc4)CC3)nc2cc1Br	/	-3.6	0.7	-57.8*	-3.8
CCOC(=O)C1(CCOc2ccccc2)CCN(Cc2cccc(OCCO)c2)CC1	-15.7	-6.4	4.4	-22.6	-11.9
O=[N+]([O-])c1ccc(CS(=O)(=O)N2CCN(c3ccccc3)CC2)cc1	-8.7	/	9.2	-30.2*	-7.6
Cc1cc(C)cc(Nc2nc3cc(Cl)c(Cl)cc3nc2-n2nc(C)cc2C)c1	/	3.2	0.0	13.7	-3.6
CC(OC(=O)Cc1coc2cc3c(cc12)CCC3)C(=O)NCc1ccc2c(c1)OCO2 (stereo not drawn)	16.1	-1.7	4.8	/	4.8
O=C(Nc1ccc(C(=O)O)cc1)Nc1ccc([N+](=O)[O-])cc1	-11.3	-3.2	6.2	6.9	3.7
CN1CCN(c2ccc(S(=O)(=O)N3CCCCC3)cc2NC(=O)c2ccc(C#N)cc2)CC1	1.3	-2.3	0.7	-44.6*	0.8
CCOC(=O)N1CCC(NC(=O)c2cc3c(-c4cccc(OC)c4)nn(C)c3s2)CC1	5.8	-0.8	2.8	-43.2*	-0.7
COc1ccc(NC(=O)CCS(=O)(=O)c2ccc3c(c2)n(C)c(=O)c(=O)n3C)cc1Cl	/	-2.0	-0.3	7.4	2.7
CCCC[C@@H]1CNCCN1CCc1cccc2ccccc12	-53.3*	-2.4	12.3	10.2	-29.6
O=C(CCCCCn1c(=O)c2sccc2n(Cc2ccccc2Cl)c1=O)NCc1ccc2c(c1)OCO2	/	0.0	-2.2	-23.7	0.4
Cc1cc(C(=O)Nc2ccc(C)c(S(=O)(=O)N3CCOCC3)c2)c(C)o1	?	-1.6	-0.8	0.2	-9.7
O=C(C#Cc1ccccc1)c1ccccc1	-64.9*	/	/	/	-9.3
Cc1nn(C2CCS(=O)(=O)C2)c(Cl)c1/C=C/C(=O)OCC(=O)c1cc(C)n(-c2ccc(F)cc2)c1C (stereo not drawn)	-3.1	-6.3	8.6	-30.9*	1.7
CC(=O)NC12CC3CC(C1)CC(C(=O)Nc1c(C)n(C)n(-c4ccccc4)c1=O)(C3)C2	0.8	0.3	3.4	-40.8*	4.3
CCn1cc(/C=C(\NC(=O)c2ccccc2F)C(=O)N2CCOCC2)c2ccccc21	-4.1	-6.5	-0.4	-34.2*	0.1
O=C(CSc1nc(=O)[nH]c2c1CCCC2)NCc1ccccc1	/	-2.0	0.3	/	5.9
COc1ccc(NC(=O)Cn2c(SCc3ccc(F)cc3)nc3cccnc32)cc1OC	/	2.1	5.6	-5.0	3.2
CN(C)C(=O)c1ccc(NC(=O)Cn2nc(-c3ccccc3)c3ccccc3c2=O)cc1	/	0.9	3.5	13.3	4.7
CCCCCCCN1C(Nc2ccccc2)=NC[C@@H]1Cc1ccccc1	-23.1	-6.7	21.9	-2.5	-30.7
O=C(Nc1cc(-c2ccc(Cl)cc2)no1)c1ccc(F)cc1	/	-1.9	0.2	-5.5	-14.8
